Test results taken from ChEMBL document CHEMBL3988442, “University of Dundee, Small-Polar-MMV Screening Library” (2021).
Screen size: about 66,000 compounds; about 960 (1.5%) showed an effect of 50% or more. The full list was thinned out, with strong results kept by preference.

Test system: Trypanosoma brucei
Test: Trypanosoma brucei 72 hour study
Assay type: functional, organism-based
Design: scale not given: in the data most compounds retested in dose-response had high values

O=C(O)C(F)(F)F.O=S(=O)(C1CC1)N1CCO[C@H]2[C@@H](Oc3ncccc3F)CC[C@@H]21
Percent Effect (30.3 µM, […]): -15.89%

CC(C)c1cn(CC(=O)NC2CC(=O)N(CCc3ccccc3)C2)nn1 (centres undefined)
Percent Effect (30.3 µM, […]): -9.844%

CCN(Cc1noc(CC(C)C)n1)Cc1ccccc1C(=O)O
Percent Effect (30.3 µM, […]): 12.17%

CCN(Cc1noc(CC(C)C)n1)Cc1ccccc1C
Percent Effect (30.3 µM, […]): 13.68%

CCN(Cc1noc(CC(C)C)n1)Cc1ccccc1Cl
Percent Effect (30.3 µM, […]): 100%

COc1cccc(CN2CCCC(c3nn(C)c4nccnc34)C2)c1.Cl (centres undefined)
Percent Effect (30.3 µM, […]): -9.344%

Cc1cnc(CN2C[C@H]3C[C@H](Oc4ccccc4)C[C@H]3C2)cn1
Percent Effect (30.3 µM, […]): -12.87%

Cc1nc(COCc2cnc3n2CCN(CC2CCC2)C3C)cs1.O=C(O)C(F)(F)F (centres undefined)
Percent Effect (30 µM, 30.03 µM): 77.97%

Cc1nc(COCc2cnc3n2CCN(C2CCC2)C3C)cs1.O=C(O)C(F)(F)F (centres undefined)
Percent Effect (30 µM, 30.03 µM): -3.887%

Cc1nc(COCc2cnc3n2CCN(C)C3C)cs1.O=C(O)C(F)(F)F (centres undefined)
Percent Effect (30.3 µM, […]): 14.84%

O=C(NCc1ccco1)[C@H]1C[C@@H]2CCN(c3cccc(F)c3)C[C@H]2O1.O=C(O)C(F)(F)F
Percent Effect (30.3 µM, […]): 0.588%

COCc1ncn(Cc2nc(-c3ccc(OC)cc3F)oc2C)n1
Percent Effect (30.3 µM, […]): -22.44%

CCCOC1CCCN(Cc2nc(-c3ccc(F)cc3F)oc2C)C1 (centres undefined)
Percent Effect (30.3 µM, […]): 19.33%

COc1ccc(-c2nc(CN3CCCC(OC)C3)c(C)o2)c(F)c1 (centres undefined)
Percent Effect (30.3 µM, […]): 99.32%

Cc1nnc(CN2C[C@H]3CC[C@@H]2CN(C2Cc4ccccc4C2)C3)o1
Percent Effect (30 µM, 30.03 µM): 19.71%

COCC1N(C(=O)c2ccco2)[C@H]2CC[C@]1(O)CC2 (some centres undefined)
Percent Effect (30.3 µM, […]): -31.26%

O=C(NCC1CC1)[C@H]1C[C@@H]2CN(S(=O)(=O)Cc3ccccc3)C[C@H]1O2
Percent Effect (30 µM, 30.03 µM): -18.74%

O=C(NCC1CCCCC1)NC1CCCc2c1cnn2CCO (centres undefined)
Percent Effect (30 µM, 30.03 µM): -28.76%

O=C(NCC(F)(F)F)NC1CCCc2c1cnn2CCO (centres undefined)
Percent Effect (30 µM, 30.03 µM): 3.56%

O=C(NC1CCCCC1)NC1CCCc2c1cnn2CCO (centres undefined)
Percent Effect (30 µM, 30.03 µM): 61.21%

COc1ccc(CN2CCc3ncnc(C4CC4)c3CC2)cc1.O=C(O)C(F)(F)F
Percent Effect (30 µM, 30.03 µM): -6.255%

Cc1nc(C)n(CC2CCCCN2Cc2nc3ccccc3o2)n1 (centres undefined)
Percent Effect (30.3 µM, […]): -29.61% | Percent Effect (10 mM, 10 mM as filed; unlikely as a test dose): -25.93%

Cc1cc(N2CCC(O)(CN(C)C)C2)c2cc3c(cc2n1)OCO3 (centres undefined)
Percent Effect (30 µM, 30.03 µM): 101.2%

Cc1cc(N2CCCC3(CN(C)C(=O)O3)C2)c2cc3c(cc2n1)OCO3 (centres undefined)
Percent Effect (30 µM, 30.03 µM): -17.57%

Cc1cc(N2CCCC(O)(CN(C)C)C2)c2cc3c(cc2n1)OCO3 (centres undefined)
Percent Effect (30 µM, 30.03 µM): 17.65%

CN(C)C[C@H]1OC[C@@H]2CCN(S(=O)(=O)c3ccc(F)cc3)C[C@@H]21.O=C(O)C(F)(F)F
Percent Effect (30 µM, 30.03 µM): -20.07%

Cn1cncc1CN1CCC2(CC1)COCCN(S(C)(=O)=O)C2.O=C(O)C(F)(F)F
Percent Effect (30.3 µM, […]): -5.891%

Cc1ccccc1-n1ncc(C(C)N)c1C (centres undefined)
Percent Effect (30.3 µM, […]): -16.93%

CO[C@@H]1CCN(c2nnc(C)s2)C[C@@H]1Cc1cccc(C)c1.O=C(O)C(F)(F)F
Percent Effect (30.3 µM, […]): -8.568%

COc1ccccc1CNc1ncc(-c2cc(C)no2)c(C(C)C)n1
Percent Effect (30.3 µM, […]): -4.15%

CC(C)C[C@H](N)C(=O)N1CC2(CCNCC2)c2cc(Cl)ccc21.Cl.Cl
Percent Effect (30.3 µM, […]): 46.04%

CCOC(=O)N1CC2(CCNCC2)c2cc(Cl)ccc21.Cl
Percent Effect (30.3 µM, […]): 80.77%

FC1(F)CCN(Cc2ccncc2)CC12CCN(c1cccnc1)C2.O=C(O)C(F)(F)F.O=C(O)C(F)(F)F.O=C(O)C(F)(F)F (centres undefined)
Percent Effect (30.3 µM, […]): -14.72%

c1ccc(-c2nnc3sc(CCN4CCCC4)nn23)cc1
Percent Effect (30 µM, 30.03 µM): -48.79%

CN1CCC(c2n[nH]cc2-c2ccnc(N)c2)C1 (centres undefined)
Percent Effect (30.3 µM, […]): -5.978%

CN(C)C(=O)N[C@H]1CN(Cc2ccc3c(c2)OCO3)[C@@H]2CCCO[C@H]12.O=C(O)C(F)(F)F
Percent Effect (30.3 µM, […]): -7.695%

Cc1cc(-n2cccn2)ccc1CN1CCOCC(CN(C)C)C1 (centres undefined)
Percent Effect (30.3 µM, […]): -10.31%

CN(C)C(=O)N1CC2(CCNCC2)c2cc(Cl)ccc21.Cl
Percent Effect (30.3 µM, […]): -10.23%

Fc1ccccc1C1NCCc2cc3c(cc21)OCCO3 (centres undefined)
Percent Effect (30.3 µM, […]): 18.61%

O=C(O)C(F)(F)F.O=C([C@@H]1C[C@@H]2CCN(C3CCOCC3)C[C@@H]2O1)N1CCCC1
Percent Effect (30.3 µM, […]): -37.65%

O=C(NCC1CCOC1)N1CCN(Cc2ccc3c(c2)OCO3)CC1 (centres undefined)
Percent Effect (30.3 µM, […]): 1.586%

Nc1ncc(-c2ccc(NC(=O)[C@@H]3CCCCN3)cc2)cn1
Percent Effect (30.3 µM, […]): 8.453%

COc1cccc(N2CCN(CC(O)c3ccc(C)cc3)CC2)c1 (centres undefined)
Percent Effect (30 µM, 30.03 µM): 17.53%

CN(Cc1cccnc1)C1CC2(CCN(c3ncccn3)CC2)C1.O=C(O)C(F)(F)F.O=C(O)C(F)(F)F
Percent Effect (30.3 µM, […]): -50.17%

FC(F)(F)c1ccc(-c2c[nH]c([C@@H]3COCCN3)n2)cc1
Percent Effect (30 µM, 30.03 µM): 11.07%

Cc1nc(CN2CC[C@H](OCC3CC3)[C@@H]2Cc2cccnc2)cs1.O=C(O)C(F)(F)F.O=C(O)C(F)(F)F
Percent Effect (30.3 µM, […]): -53.44%

Cc1ccc(C)c(-n2cc(CN3CC[C@@H](O)C3)c(-c3ccccc3)n2)c1
Percent Effect (30.3 µM, […]): 100.3%

CC(O)(CNC(=O)c1cccnc1-n1cccn1)c1ccsc1 (centres undefined)
Percent Effect (30 µM, 30.03 µM): -28.28%

O=C(NCC1OCCc2cn(CC3CC3)nc21)c1ccsc1 (centres undefined)
Percent Effect (30 µM, 30.03 µM): 104.3%

CN1CCCC[C@@H]2[C@H]1[C@@H](c1ccccc1)CCN2S(=O)(=O)N1CCCC1
Percent Effect (30.3 µM, […]): 98.76%

O=C(O)C(F)(F)F.O=C1COC2(CCN(CC3CC3)CC2)CN1c1ccsc1
Percent Effect (30.3 µM, […]): -336%

Cc1ccc2c(c1)C1(CCNCC1)CN2C(=O)C(C)C
Percent Effect (30.3 µM, […]): -10.81%

CNC(=O)CN1CCCC(Cc2ccccc2OC)C1 (centres undefined)
Percent Effect (30.3 µM, […]): 99.76%

O=C(O)C(F)(F)F.O=C(c1cccc(Cl)c1)N1CCCn2c(CN3CCCCC3)nnc2C1
Percent Effect (30 µM, 30.03 µM): 5.337%

Fc1cccc(N2CCCC3(CN(Cc4nccs4)CCO3)C2)c1.O=C(O)C(F)(F)F.O=C(O)C(F)(F)F (centres undefined)
Percent Effect (30.3 µM, […]): 9.59%

COc1cc(N2CCO[C@H]3[C@@H](Oc4cccnc4)CC[C@@H]32)ncn1.O=C(O)C(F)(F)F.O=C(O)C(F)(F)F
Percent Effect (30 µM, 30.03 µM): -15.67%

CCc1ncc(CN2CCOC(Cc3cccc(F)c3)C2)cn1 (centres undefined)
Percent Effect (30.3 µM, […]): -57.81%

CCc1nc(NCC(=O)N2CCOCC2)c2c(n1)c(C)nn2CC
Percent Effect (30 µM, 30.03 µM): 60.24%
